Source: PubChem
Only a selection was taken, and hits are over-represented in it overall.
DUX4 inh: blocks DUX4-driven transcriptional activation | 293T-iDUX4 ZSCAN4-Gaussia luciferase reporter, 24 h; active compounds read low | actives 0.8% (n = 37,000) | activity change, negative = inhibition, % (no concentration beside the values) | AID 1224904;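 active = mean inhibition of at least 10% in the main channel, exceeding the control channel by a set limit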
Hits are given with their value; i = inactive; ! = not active in a repeat.

SMILES	DUX4 inh
COc1cccc(S(=O)(=O)N2CCCCN3[C@@H](CO)[C@@H](c4ccc(C#CCC(C)C)cc4)[C@@H]3C2)c1	-29.8
O=C(c1ccccc1)N1C[C@H]2[C@@H](c3ccccc31)[C@H](CO)N2C(=O)Nc1ccccc1Cl	i
CCC(=O)Nc1ccc2c(c1)C(=O)N(C)C[C@@H](OC)[C@H](C)CN(CC1CCOCC1)[C@@H](C)CO2	i
O=C(C1CCOCC1)N1C[C@@H]2N[C@H](C1)C2c1ccc(-c2cccc(F)c2)cc1 (stereo partly drawn)	i
CCC(=O)N1C[C@@H](O)COC[C@H]2O[C@@H](CC(=O)NC)CC[C@@H]21	i
COc1cccc(-c2ccc(C3[C@@H]4CN(S(=O)(=O)c5cccc(Cl)c5)C[C@H]3N4)cc2)c1 (stereo partly drawn)	i
COc1ccccc1CN1CC2(C1)[C@@H](c1ccccc1)[C@@H](CO)N2Cc1ccccc1	-55
O=C(Cc1ccncc1)N1CC[C@@H]2[C@H](CO)Nc3ccc(-c4ccccc4F)cc3[C@@H]21	-48.0
COCC(=O)N1CC2(C1)[C@H](c1ccccc1)[C@@H](CO)N2Cc1ccccc1OC	i
Cc1ccccc1-c1ccc([C@@H]2[C@@H](CO)N3CCCCN(C(=O)NC4CCCC4)C[C@H]23)cc1	i
O=C(C[C@H]1C=C[C@@H](NC(=O)CC2CC2)[C@H](CO)O1)NCC(F)(F)F	i
COCC(=O)Nc1ccc2c(c1)C(=O)N(C)C[C@@H](OC)[C@@H](C)CN(CC1CCCCC1)[C@H](C)CO2	i
CC=Cc1ccc2n(c1=O)C[C@@H]1[C@@H](CO)[C@H](C(=O)Nc3nccs3)N(C(=O)CC)[C@H]21 (mixture of isomers)	i
O=C(C[C@@H]1C[C@H]2c3cc(NC(=O)CC4CC4)ccc3O[C@H]2[C@H](CO)O1)NCC(F)(F)F	i
CC(=O)N1CC(=O)N2[C@H](CO)[C@@H](c3ccc(C#Cc4cccnc4)cc3)[C@@H]2C1	i
O=C(Cc1ccccc1)N1CC[C@H]2[C@H](CO)Nc3ccc(-c4ccccc4)cc3[C@H]21	i
N#Cc1cccc(-c2ccc(C3[C@@H]4CN(C(=O)Cc5ccncc5)C[C@H]3N4)cc2)c1 (stereo partly drawn)	-26.3!
CC(C)CC#Cc1ccc([C@H]2[C@H]3CN(C(=O)c4cccc(F)c4)CC(=O)N3[C@H]2CO)cc1	i
C[C@H]1CN([C@@H](C)CO)C(=O)c2c(c3ccccc3n2C)-c2ccccc2CO[C@H]1CN(C)C	i
O=C(C[C@H]1CC[C@@H]2[C@H](COC[C@@H](O)CN2S(=O)(=O)c2ccccc2)O1)NCc1ccc2c(c1)OCO2	i
CN1CCN(C(=O)C[C@@H]2C[C@H]3c4cc(NC(=O)Nc5ccc(C(F)(F)F)cc5)ccc4O[C@H]3[C@H](CO)O2)CC1	i
COc1ccc(S(=O)(=O)N2[C@@H]3CNC[C@H]2C3c2ccc(-c3cccc(OC)c3)cc2)cc1 (stereo partly drawn)	i
Cc1ccccc1-c1ccc(C2[C@@H]3CN(S(=O)(=O)c4ccccc4)C[C@H]2N3)cc1 (stereo partly drawn)	-49.9!
COc1cc(CN2CC3(CCN(C(=O)Nc4cccc(F)c4)CC3)c3c(n(C)c4cc(OC)ccc34)[C@H]2CO)cc(OC)c1	-37.0
O=C1CNC[C@H]2[C@@H](c3ccc(C#CC4CCCCC4)cc3)[C@H](CO)N12	i
SMILES	DUX4 inh
COCC(=O)N1CCCCN2[C@H](CO)[C@H](c3ccc(C#Cc4cccnc4)cc3)[C@@H]2C1	i
CC(=O)N1CC(=O)N2[C@H](CO)[C@H](c3ccc(C#Cc4cccnc4)cc3)[C@@H]2C1	-11
COCC(=O)N1CC[C@@H]2[C@H](CO)Nc3ccc(-c4ccc(C(=O)N(C)C)cc4)cc3[C@@H]21	i
COc1ccccc1C#Cc1ccc2c(c1)[C@H]1[C@H](CCN1C(=O)CN1CCOCC1)[C@H](CO)N2	-20.6
COc1cccc(S(=O)(=O)N2CCC3(CC2)CN[C@H](CO)c2[nH]c4cc(OC)ccc4c23)c1	i
CCC(=O)N1CC2(C1)CN(C(=O)CN1CCOCC1)[C@H](CO)c1[nH]c3cc(OC)ccc3c12	i
CC(C)CC#Cc1ccc([C@@H]2[C@@H](CO)N3C(=O)CN(C(=O)Cc4ccccc4)C[C@H]23)cc1	i
C[C@@H]1CN([C@H](C)CO)C(=O)c2ccccc2-c2ccccc2CO[C@@H]1CN(C)Cc1ccc2c(c1)OCO2	i
O=C(C1CC1)N1CCCCN2[C@H](CO)[C@@H](c3ccc(-c4cccc(F)c4)cc3)[C@H]2C1	i
c1ncc(-c2ccc(C3[C@@H]4CN(Cc5ccc6c(c5)OCO6)C[C@H]3N4)cc2)cn1 (stereo partly drawn)	i
COc1ccc2c3c(n(C)c2c1)[C@H](CO)N(C)CC31CN(C(=O)c2cccnc2)C1	i
O=C(C[C@@H]1C=C[C@@H](NC(=O)Cc2cccnc2)[C@H](CO)O1)Nc1ccc(-c2ccccc2)cc1	i
C[C@H](CO)N1C[C@H](C)[C@@H](CN(C)Cc2ccc(F)cc2)OCc2ccccc2-c2ccccc2C1=O	i
CN1c2ccc(-c3cccc(F)c3)cc2[C@@H]2[C@@H](CCN2C(=O)C2CCC2)[C@H]1CO	-35.4
CC(C)NC(=O)N1[C@H](CO)[C@H](c2ccccc2)C12CN(C(=O)CN(C)C)C2	i
CO[C@H]1CN(C)C(=O)c2ccc(NC(C)=O)cc2OC[C@@H](C)N(Cc2cccnc2)C[C@@H]1C	i
O=C(NC1CCCC1)N1CC(=O)N2[C@@H](CO)[C@H](c3ccc(-c4cccnc4)cc3)[C@@H]2C1	i
C[C@H]1CN([C@@H](C)CO)C(=O)c2cc(NC(=O)C3CCCCC3)ccc2O[C@@H]1CN(C)C(=O)Nc1ccc(C(F)(F)F)cc1	i
Cc1ccccc1-c1ccc(C2[C@@H]3CN(S(=O)(=O)c4ccccc4C)C[C@H]2N3)cc1 (stereo partly drawn)	-36.2!
COCC(=O)N1CC[C@@H]2[C@@H](CO)Nc3ccc(C#Cc4ccc(F)cc4)cc3[C@@H]21	i
O=C(C[C@@H]1CC[C@@H]2[C@H](COC[C@@H](O)CN2C(=O)c2ccc3c(c2)OCO3)O1)NCCN1CCCCC1	i
O=C(c1cnccn1)N1C[C@@H]2N[C@H](C1)C2c1ccc(/C=C/c2ccccc2)cc1 (stereo partly drawn)	i
COCCNC(=O)C[C@H]1CC[C@@H]2[C@H](COc3ccc(NC(=O)C4CCOCC4)cc3C(=O)N2C)O1	i
O=C(C[C@H]1C[C@H]2c3cc(NC(=O)Cc4ccncc4)ccc3O[C@H]2[C@H](CO)O1)NCCc1ccccc1	-21.4
O=C(Nc1nccs1)[C@H]1[C@H](CO)[C@H]2Cn3c(cccc3=O)[C@@H]1N2C(=O)C1CCC1	i
O=C(O)C[C@H]1C[C@@H]2c3cc(NC(=O)NC4CCCC4)ccc3O[C@@H]2[C@H](CO)O1	i
OC[C@H]1Nc2ccc(-c3ccc(F)cc3)cc2[C@@H]2[C@H]1CCN2Cc1ccc(F)cc1	i
CC(=O)N1CC(=O)N2[C@H](C1)[C@@H](c1ccc(C#Cc3cccnc3)cc1)[C@@H]2CO	i
O=C(O)C[C@H]1CC[C@H]2[C@@H](COC[C@H](O)CN2S(=O)(=O)c2ccc(F)cc2)O1	i
